# An excerpt weighted towards active compounds, which were near 4.5% of everything screened.
# PrPC surface inh: inhibitors of human cell surface prion protein PrPC; P04156; AID 720596; inhibition, % at 13.8 µM; TR-FRET read-out; 370,000 compounds, 0.43% hits; in the data active means inhibition above about 24%
# GDH-TPI inh: GDH-TPI coupled enzyme inhibition counter-screen. AID 588335. GDH-TPI coupled enzyme counterscreen, NADH absorbance. inhibition, % at 4.8 µM. 360,000 compounds, 1.2% hits; in the data active means inhibition above about 30%
# PrP UTR inh: inhibition of PrP 5' UTR reporter expression. cell-based PrP 5' UTR mRNA reporter, plate reader. inhibition, % (no concentration beside the values). 340,000 compounds, 0.35% hits; in the data active means inhibition above about 52%
# BJeLR viability: kills HRASV12-expressing BJeLR cells; BJeLR (HRASV12) viability, CellTiter-Glo ATP luminescence, 48 h; inhibition, % (no concentration beside the values); 300,000 compounds, 0.17% hits; AID 1554; in the data active means inhibition above about 50%; inconclusive means no clear call, values can overlap the other calls
# PfHsp40 yeast: rescue of PfHsp40-mediated yeast toxicity. S. cerevisiae expressing PfHsp40, growth rescue, ATP luminescence. growth rescue, % at 12.5 µM. 340,000 compounds, 0.68% hits. AID 504582; in the data active means growth rescue above about 28%, passing the limit was not always enough; inconclusive means no clear call, values can overlap the other calls;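 further: yeast W303a lacking pdr1 and pdr3 grown in galactose medium; growth measured after three days at 30 °C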
# Mtb FBA inh: inhibits M. tuberculosis FBA enzyme; P9WQA3; purified M. tuberculosis FBA, fluorescence read-out; inhibition, % at 1 µM; 360,000 compounds, 2.3% hits; in the data active means inhibition above about 27%
# Target sequence (P9WQA3 whole entry, looked up): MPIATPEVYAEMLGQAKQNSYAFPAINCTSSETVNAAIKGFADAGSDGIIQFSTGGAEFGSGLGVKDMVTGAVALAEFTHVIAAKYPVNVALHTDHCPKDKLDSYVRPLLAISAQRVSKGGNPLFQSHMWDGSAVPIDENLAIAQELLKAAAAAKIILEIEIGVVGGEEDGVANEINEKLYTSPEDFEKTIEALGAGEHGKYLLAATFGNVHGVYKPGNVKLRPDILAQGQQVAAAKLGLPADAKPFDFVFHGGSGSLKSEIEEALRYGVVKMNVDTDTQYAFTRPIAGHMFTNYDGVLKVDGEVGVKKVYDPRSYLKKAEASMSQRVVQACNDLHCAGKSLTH
# A number is an active result; . = inactive; ? = inconclusive; / = no result given; + = active, no number.
SMILES,PrPC surface inh,GDH-TPI inh,PrP UTR inh,BJeLR viability,PfHsp40 yeast,Mtb FBA inh
COc1ccc2c(c1)CCCN2C(=O)C1CCCN(S(=O)(=O)c2ccccc2)C1 (centres undefined),.,/,/,/,/,/
O=C(C1CCC1)N1CCc2cc(S(=O)(=O)N3CCCC3)ccc21,.,/,/,/,/,/
Cc1ccc(NC(=S)N2CCN(c3ccccn3)CC2)cc1C,.,.,.,.,.,.
Cc1ccc(OCC(O)CNC2CCCC2)c(C)c1 (centres undefined),.,.,.,.,.,.
COc1ccc(/C=C2\SC(=O)N(CCNC(=O)CCS(=O)(=O)c3ccc(C)cc3)C2=O)cc1,.,32.6,.,.,.,.
CN(C)CC(=O)N[C@@H]1C[C@@H]2O[C@@H](CO)CC[C@@H]2O[C@@H]1CCc1ccc(-c2ccc(F)cc2)cc1,.,/,/,/,/,/
CC1(C)CC(=O)C(C=Nc2ccc3cn[nH]c3c2)=C(O)C1,.,39,.,.,.,.
CCCCCCCCOC(=O)C1=C(C)Nc2nnnn2C1c1cccs1 (centres undefined),.,.,.,.,76,.
Cc1cn(C(=O)c2ccccc2)c(=S)n1-c1ccc(Cl)cc1,.,34,.,.,.,.
COc1cc(Cn2c3ccc(NC(=O)NCCc4ccccc4)cc3c(=O)n2C)ccc1F,.,.,/,/,/,145.1
COc1ccc(C2CC(=O)C3=C(C2)Nc2ccccc2N(C(C)=O)C3c2ccco2)cc1 (centres undefined),.,47,.,.,.,.
O=C1CC(C(=O)Nc2ccc(F)cc2)S/C(=N\N=C\c2ccco2)N1 (centres undefined),.,34,.,.,.,.
CCCCCCn1c(=O)n2n(c1=O)[C@@H]1CN(S(=O)(=O)c3ccc(C)cc3)C[C@]1(O)[C@@H](OC(=O)NCc1ccc(OC)c(OC)c1)C2,.,.,/,/,/,.
N#CCC[C@H]1CC[C@]2(CCCN(C(=O)c3ccno3)C2)O1,.,/,/,/,/,/
COc1cccc(COC(=O)C(Cc2ccccc2)NC(=O)c2ccco2)c1 (centres undefined),.,.,/,/,/,.
COc1ccc(/C=N/NC(=S)N[C@H]2CC3CCC2C3)cc1 (some centres undefined),.,.,.,.,.,.
COc1cc2c3nnc(-c4ccc(F)cc4)c-3cn(Cc3cccc(F)c3)c2cc1OC,/,.,.,/,.,46
CCOc1cc(/C=N/N=C(/N)c2nonc2N)cc(Br)c1OCc1ccc(Cl)cc1,.,32,.,.,.,.
COc1c2ccoc2c(OC[C@@H](O)C(C)(C)O)c2oc(=O)ccc12,.,.,.,.,.,.
COc1cc(OC)cc(-c2c(C#Cc3ccsc3)c3cc(-c4cccc5[nH]cc(C=O)c45)ccc3n2C)c1,.,32.3,.,/,.,.
COCO[C@@H]1CC(CO)=C[C@H]2OCO[C@H]21,.,/,/,/,/,/
CNc1ccccc1/C(O)=C(\C#N)C(=O)NCc1cccs1,.,/,/,/,/,/
COc1ccc(C2=CC(=O)C[C@H](c3ccc(OC)cc3)C2)cc1,.,.,.,/,.,.
CC(C)C[C@H](NC(C)(C)C(=O)NC1CCCCC1)C(=O)NCCc1c[nH]c2ccccc12,.,/,/,/,/,/
S=C(Nc1ccc(OCc2ccccc2)cc1)Nc1cccc(Cl)c1Cl,.,.,.,.,67,.
SMILES,PrPC surface inh,GDH-TPI inh,PrP UTR inh,BJeLR viability,PfHsp40 yeast,Mtb FBA inh
O=C(Cn1nnc(-c2ccc(N3CCOCC3)cc2)n1)c1cccc(F)c1,.,/,/,/,/,/
Cn1c(SCC(=O)NNC(=O)c2ccccc2O)nnc1-c1ccccc1,.,.,.,.,106,.
CN1CCN(c2nc(-c3ccccc3)nc(-c3ccccc3)c2C#N)CC1,.,.,.,.,.,.
CCCCOCCCNC(=O)C[C@@H]1C(=O)N2CCCC3=C2[C@@]1(C(=O)OC)CCCC3,.,/,/,/,/,/
Cc1ccc2c(c1)CC1(CN2C)C(=O)OC2(CCCCC2)OC1=O,.,.,.,.,.,.
CCCCn1c(O)c(/C=N/NC(=O)c2ccncc2)c(=O)[nH]c1=O,.,46.2,.,.,.,.
Cc1cc(OC(=O)c2cccc(F)c2)c([N+](=O)[O-])c(=O)[nH]1,.,.,.,.,.,.
C/C(=N/N=C1/NC(=O)CC(C(=O)O)S1)c1ccccc1 (centres undefined),.,.,.,.,.,.
COc1ccc(-c2nc(-c3ccccc3)nc(N3CCN(C)CC3)c2C#N)cc1,.,.,.,.,.,38.2
CCN(CC)c1ccc(/C=N/NC(=O)c2cccc(S(=O)(=O)Nc3ccccc3OC)c2)c(O)c1,.,.,.,60,105,.
Cc1ccc(C(=O)NCC(=O)N(C)Cc2ccc(Cl)cc2Cl)s1,.,.,.,/,.,.
O=C(NCc1ccc(Cl)cc1)O[C@H]1CC[C@@]23CCCN2C(=O)CCC[C@H]3C1,.,/,/,/,/,/
C=CCn1c(-c2ccc(S(=O)(=O)N3CCOCC3)cc2)csc1=Nc1ccccc1,.,.,.,.,.,.
Cc1ccc(S(=O)(=O)CCC(=O)Oc2ccc3c(C)cc(=O)oc3c2)cc1,.,.,.,.,.,+
CCOc1cc2[nH]c(=S)n(Cc3ccc(C(=O)O)cc3)c(=O)c2cc1OCC,.,.,.,.,.,.
O=C(Cc1ccc(-c2ccccc2)cc1)N1CCOCC1,.,.,.,.,.,.
CCCCCC(=O)NC1CCCCN(Cc2ccc(C)cc2)C1=O (centres undefined),.,/,/,/,/,/
CC(C)N(Cc1cn(Cc2ccccc2)nn1)S(=O)(=O)c1ccc(F)cc1Br,.,/,/,/,/,/
O=C(CSCc1ccccc1)Nc1ccc2c(c1)C(=O)NC2=O,.,.,.,.,.,.
Cc1ccc(COn2c(-c3ccc(Cl)cc3)nc3ccc([N+](=O)[O-])cc32)cc1,.,.,.,.,.,.
Cc1c(NC(=S)N/N=C/C=C/c2ccccc2)c(=O)n(-c2ccccc2)n1C,.,62,.,.,.,.
Cc1nc2ccccn2c1C(=O)N/N=C/c1cc(C)n(-c2ccc(Br)cc2)c1C,.,36.9,.,.,.,.
COc1ccc(-c2oc(NC(=O)CSc3nncn3C)c(C#N)c2-c2ccc(OC)cc2)cc1,.,.,.,.,43.9,.
COc1cc(/C=N/NC(=O)C(=O)NCC2CCCO2)ccc1O (centres undefined),.,38,.,.,.,.
CC(C)N1CCc2c(sc(N)c2C#N)C1,.,32.0,.,.,.,.
SMILES,PrPC surface inh,GDH-TPI inh,PrP UTR inh,BJeLR viability,PfHsp40 yeast,Mtb FBA inh
Cc1ccccc1CC(=O)Nc1nnc(-c2cccnc2)s1,.,/,/,/,/,/
O=C(NNc1ccc([N+](=O)[O-])cc1)c1ccccc1F,.,.,.,/,32.0,.
COc1cnc(-c2ccccn2)nc1Sc1ccc(C)cc1,.,.,.,.,359,.
COC(=O)C1CN(Cc2ccc(OC)cc2)CCS(=O)(=O)N1Cc1cn(Cc2ccc(OC)cc2)nn1 (centres undefined),.,/,/,/,/,/
Cc1cccc(C(=O)NNC2=CC(=O)CC(C)(C)C2)c1O,.,37.4,.,.,.,.
COC(=O)N/N=C/c1ccc(-c2ccc(Cl)cc2Cl)o1,.,34,.,.,.,.
CN(Cc1ccccc1)c1ccc(S(=O)(=O)N2CCC(C(=O)O)CC2)cc1[N+](=O)[O-],.,.,.,/,.,+
CCOc1ccc2nc(-c3ccccc3)[nH]c2c1,.,.,.,.,.,188.6
